# Results as given in PubChem BioAssay (EPA / NIEHS).
# Inconclusive results are not listed. More than one record can exist for a structure, and the calls need not agree. The source made the active and inactive calls. The calls were made as follows, unless noted: active = hit-call score of the fitted dose curve at least 0.9, where 1 is the maximum; inconclusive = response in the unintended direction; inactive = score below 0.9.
# Columns and labels:
# [1] = target: rat Oxytocin Receptor (OXT), Oxtr (gene 25342) (UniProt P70536); experiment: NVS_GPCR_rOXT: NovaScreen (NVS) G Protein-Coupled Receptor Assay for rat Oxytocin Receptor (OXT) (AID 2283330)
# In short: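 Binding to rat uterine membrane receptor was followed by scintillation counting of filter-trapped radioligand after 1 h. A 25 uM duplicate single-point screen preceded concentration series with a top of 50 uM. Signal loss was analysed relative to DMSO.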
# [2] = target: rat Peripheral-type Benzodiazepine Receptor (PBR), Tspo (gene 24230) (UniProt P16257); experiment: NVS_MP_rPBR: NovaScreen (NVS) Membrane Protein Assay for rat Peripheral-type Benzodiazepine Receptor (PBR) (AID 2283335)
# In short: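 Single-concentration duplicate screening at 25 uM preceded concentration-series retesting of actives. Binding of a specific radioligand to rat kidney membrane PBR was read by filtration radiodetection after 1 h, with plate-wise positive and negative controls.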
# [3] = target: human Constitutive Androstane Receptor (CAR), NR1I3 (gene 9970) (UniProt Q14994); experiment: NVS_NR_hCAR_Antagonist: NovaScreen (NVS) Nuclear Receptor Binding Assay for human Constitutive Androstane Receptor Antagonism (CAR) (AID 2283344)
# In short: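 Single 25 uM duplicate primary screen, with concentration-series follow-up on actives. Cell-free binding format run in antagonist mode, TR-FRET signal taken 1 h post-dose; activity is signal loss relative to DMSO.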
# [4] = target: rat Thyrotropin Releasing Hormone Receptor (TRH), Trhr (gene 25570) (UniProt Q01717); experiment: NVS_GPCR_rTRH: NovaScreen (NVS) G Protein-Coupled Receptor Assay for rat Thyrotropin Releasing Hormone Receptor (TRH) (AID 2283329);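 also: hit means lower bound tracer signal versus DMSO baseline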
# In short: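 Competitive radioligand binding on rat forebrain membrane preparations, with filtration and scintillation readout after 4 h. Primary testing in duplicate at 25 uM; actives confirmed in concentration-response. DMSO defined baseline.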
# [5] = target: human Serotonin, 5-Hydroxytryptamine Receptor 3 (5HT3), HTR3A (gene 3359) (UniProt P46098); experiment: NVS_LGIC_h5HT3: NovaScreen (NVS) Ligand-Gated Ion Channel Assay for human Serotonin, 5-Hydroxytryptamine Receptor 3 (5HT3) (AID 2283325)
# In short: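 Initially tested at 25 uM in duplicate, then up to 50 uM in concentration-response for actives, compounds competed with a radioligand for HEK293-derived human 5-HT3 receptor. Bound counts were measured by filtration and scintillation at 1 h; loss of signal versus DMSO.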
# [6] = target: human Androgen Receptor (AR), AR (gene 367) (UniProt P10275); experiment: NVS_NR_hAR: NovaScreen (NVS) Nuclear Receptor Binding Assay for human Androgen Receptor (AR) (AID 2283332)
# In short: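 LnCAP cell-free extract; radioligand displacement read by scintillation counting after 20 h. Primary screen single concentration 25 uM in duplicate, actives then run as concentration series; loss-of-signal fitted relative to DMSO baseline.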
# [7] = target: chimpanzee Androgen Receptor (AR), AR (gene 747460) (UniProt O97775); experiment: NVS_NR_cAR: NovaScreen (NVS) Nuclear Receptor Binding Assay for chimpanzee Androgen Receptor (AR) (AID 2283346);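 also: radioligand displacement from AR measured by scintillation counting in a cell-free assay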
# In short: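 Radioligand binding to chimpanzee AR expressed in Sf9/Sf21 cells, cell-free, measured 72 h after dosing by lysate-based scintillation counting. Loss of signal vs DMSO; initial duplicate screen at 25 uM, actives retested in concentration series.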
# [8] = target: rat Gamma-Aminobutyric Acid Type A Receptor, Non-Selective (GABAR-NonSelective), Gabra1 (gene 29705) (UniProt P62813); experiment: NVS_LGIC_rGABAR_NonSelective: NovaScreen (NVS) Ligand-Gated Ion Channel Assay for rat Gamma-Aminobutyric Acid Type A Receptor, Non-Selective (GABAR-NonSelective) (AID 2283326)
# In short: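 Compounds were first screened in duplicate at 25 uM, with actives run as singleton concentration series (max 50 uM). Binding of a radioligand to rat whole-brain GABA-A preparation was measured by filtration and scintillation counting after 1 h, DMSO baseline.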
# [9] = tested on: NCBI gene 100848466; experiment: NVS_NR_bPR: NovaScreen (NVS) Nuclear Receptor Binding Assay for bovine Progextron Receptor (PR) (AID 2283343);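 as to AC50: actives lower bound radioligand signal below DMSO meaning displacement of the label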
# In short: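 Scintillation counts of bound radioligand were read 18 hours after chemical addition to membranes extracted from bovine uterus. Displacement was scored as loss of signal relative to DMSO controls. Screening began at 25 uM in duplicate.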
# [10] = target: Voltage-gated inwardly rectifying potassium channel KCNH2 (Homo sapiens) (UniProt Q12809); experiment: NVS_IC_hKhERGCh: NovaScreen (NVS) Ion Channel Assay for human Potassium Channel ERG (KhERGCh) (AID 2283333)
# In short: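 Membranes from CHO cells expressing human ERG; displacement of radioligand measured by filtration and scintillation after 0.75 h. Single-concentration duplicate screen at 25 uM, then concentration-response for actives; DMSO baseline.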
# [11] = NVS_IC_rCaBTZCHL: NovaScreen (NVS) Ion Channel Assay for Calcium Channel, Type L, Benzothiazepine Site (CaBTZCHL) (AID 2283337)
# In short: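 Benzothiazepine-site binding was assessed in a tissue-derived, cell-free rat cortical membrane system. After 1.5 h exposure, radioactivity retained on filters was quantified by scintillation; positive and negative controls accompanied every plate.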
# [12] = tested on: guinea pig Histamine Receptor (H2), gene 100729734; experiment: NVS_GPCR_gH2: NovaScreen (NVS) G Protein-Coupled Receptor Assay for guinea pig Histamine Receptor (H2) (AID 2283342)
# In short: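 Guinea pig striatal membrane preparation with specific radioligand; bound counts measured by filtration and scintillation 1 h post-dosing, DMSO as baseline. Chemicals passing a 25 uM duplicate screen were titrated to a 50 uM maximum.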
# [13] = target: bovine Estrogen Receptor (ER), ESR1 (gene 407238) (UniProt P49884); experiment: NVS_NR_bER: NovaScreen (NVS) Nuclear Receptor Binding Assay for bovine Estrogen Receptor (ER) (AID 2283345);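 also: actives lower the bound radioligand count which means they displace the ER ligand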
# In short: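 Displacement of a radioligand from estrogen receptor in bovine uterine membrane preparations; scintillation signal taken at 18 hours, DMSO as baseline. Single-concentration duplicates (25 uM) preceded concentration-response follow-up of actives.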
# [14] = target: rat Glutamate, AMPA Site (AMPA), Gria1 (gene 50592) (UniProt P19490); experiment: NVS_LGIC_rAMPA: NovaScreen (NVS) Ligand-Gated Ion Channel Assay for rat Glutamate, AMPA Site (AMPA) (AID 2283324)
# In short: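 Screening at 25 uM in duplicate preceded concentration series reaching 50 uM for qualifying compounds. Radioligand displacement on rat forebrain membranes, 1 h, filter-based scintillation readout; reduced binding relative to DMSO.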
# [15] = target: Glutamate receptor ionotropic, kainate 1 (Rattus norvegicus) (UniProt P22756); experiment: NVS_IC_rKAR: NovaScreen (NVS) Ion Channel Assay for rat Kainic Acid Receptors (KAR) (AID 2283334; active = hit-call score of the fitted dose curve at least 0.9, where 1 is the maximum; inactive = score below 0.9)
# In short: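 Rat forebrain membrane preparation incubated 1 h with radioligand and test chemical; bound signal read by filtration and scintillation. Single-concentration screen at 25 uM, then concentration series to 50 uM maximum.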
# [16] = target: rat Glutamate, NMDA Agonist Site (GluNMDA), Grin1 (gene 24408) (UniProt P35439); experiment: NVS_LGIC_rGluNMDA_Agonist: NovaScreen (NVS) Ligand-Gated Ion Channel Assay for rat Glutamate, NMDA Agonist Site (GluNMDA) (AID 2283327)
# In short: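 Radioligand displacement at the agonist site on rat forebrain membrane preparations, read by filter scintillation after 1 h. Chemicals were first run at 25 uM in duplicate; those passing threshold were titrated to a 50 uM maximum.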
# [17] = target: Bile acid receptor (Homo sapiens) (UniProt Q96RI1); experiment: NVS_NR_hFXR_Agonist: NovaScreen (NVS) Nuclear Receptor Binding Assay for human Farnesoid X Receptor Agonism (FXR) (AID 2283347)
# In short: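 Agonist-mode FXR assay read by time-resolved FRET 1 h after compound addition, using isolated human receptor protein without cells. Duplicate 25 uM single-point primary screen, concentration series for confirmed actives; DMSO as baseline.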
# [18] = target: rat Gamma-Aminobutyric Acid Type A Receptor BDZ, alpha 6 site (GABARa6), Gabra6 (gene 29708) (UniProt P30191); experiment: NVS_LGIC_rGABARa6: NovaScreen (NVS) Ligand-Gated Ion Channel Assay for rat Gamma-Aminobutyric Acid Type A Receptor BDZ, alpha 6 site (GABARa6) (AID 2283339)
# In short: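 Actives from a 25 uM duplicate screen were retested in concentration series (max 50 uM). Specific radioligand displacement from rat cerebellar membranes was counted by filter-based scintillation at 1 h; DMSO served as baseline.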
# [19] = target: rat Glutamate, MK-801 Agonist Site (GluNMDA_MK801), Grin1 (gene 24408) (UniProt P35439); experiment: NVS_LGIC_rGluNMDA_MK801_Agonist: NovaScreen (NVS) Ligand-Gated Ion Channel Assay for rat Glutamate, MK-801 Agonist Site (GluNMDA_MK801) (AID 2283340)
# In short: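 Rat forebrain membrane preparation; MK-801-site radioligand binding read by filtration and scintillation after 1.5 h. Single-point 25 uM duplicate screen, followed by singleton concentration series to 50 uM max; DMSO baseline.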
# [20] = target: bovine Gamma-Aminobutyric Acid Type A Receptor Agonist (GABAR Agonist), GABRA1 (gene 780973) (UniProt P08219); experiment: NVS_LGIC_bGABAR_Agonist: NovaScreen (NVS) Ligand-Gated Ion Channel Assay for bovine Gamma-Aminobutyric Acid Type A Receptor Agonist (GABAR Agonist) (AID 2283338)
# In short: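 Radioligand binding to bovine cerebellar membranes in agonist format, read by filter-based scintillation counting after 1 h. Primary screen in duplicate at 25 uM, with actives followed in concentration series. Gain of signal versus DMSO.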
# rat Peripheral-type Benzodiazepine Receptor (PBR), Tspo (gene 24230), sequence (P16257 whole entry, looked up): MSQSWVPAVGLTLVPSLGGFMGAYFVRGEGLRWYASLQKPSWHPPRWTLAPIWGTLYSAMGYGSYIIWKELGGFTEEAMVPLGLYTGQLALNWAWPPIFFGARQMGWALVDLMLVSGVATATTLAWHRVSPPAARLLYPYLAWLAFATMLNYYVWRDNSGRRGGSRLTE
# Voltage-gated inwardly rectifying potassium channel KCNH2 (Homo sapiens), sequence (Q12809 whole entry, looked up): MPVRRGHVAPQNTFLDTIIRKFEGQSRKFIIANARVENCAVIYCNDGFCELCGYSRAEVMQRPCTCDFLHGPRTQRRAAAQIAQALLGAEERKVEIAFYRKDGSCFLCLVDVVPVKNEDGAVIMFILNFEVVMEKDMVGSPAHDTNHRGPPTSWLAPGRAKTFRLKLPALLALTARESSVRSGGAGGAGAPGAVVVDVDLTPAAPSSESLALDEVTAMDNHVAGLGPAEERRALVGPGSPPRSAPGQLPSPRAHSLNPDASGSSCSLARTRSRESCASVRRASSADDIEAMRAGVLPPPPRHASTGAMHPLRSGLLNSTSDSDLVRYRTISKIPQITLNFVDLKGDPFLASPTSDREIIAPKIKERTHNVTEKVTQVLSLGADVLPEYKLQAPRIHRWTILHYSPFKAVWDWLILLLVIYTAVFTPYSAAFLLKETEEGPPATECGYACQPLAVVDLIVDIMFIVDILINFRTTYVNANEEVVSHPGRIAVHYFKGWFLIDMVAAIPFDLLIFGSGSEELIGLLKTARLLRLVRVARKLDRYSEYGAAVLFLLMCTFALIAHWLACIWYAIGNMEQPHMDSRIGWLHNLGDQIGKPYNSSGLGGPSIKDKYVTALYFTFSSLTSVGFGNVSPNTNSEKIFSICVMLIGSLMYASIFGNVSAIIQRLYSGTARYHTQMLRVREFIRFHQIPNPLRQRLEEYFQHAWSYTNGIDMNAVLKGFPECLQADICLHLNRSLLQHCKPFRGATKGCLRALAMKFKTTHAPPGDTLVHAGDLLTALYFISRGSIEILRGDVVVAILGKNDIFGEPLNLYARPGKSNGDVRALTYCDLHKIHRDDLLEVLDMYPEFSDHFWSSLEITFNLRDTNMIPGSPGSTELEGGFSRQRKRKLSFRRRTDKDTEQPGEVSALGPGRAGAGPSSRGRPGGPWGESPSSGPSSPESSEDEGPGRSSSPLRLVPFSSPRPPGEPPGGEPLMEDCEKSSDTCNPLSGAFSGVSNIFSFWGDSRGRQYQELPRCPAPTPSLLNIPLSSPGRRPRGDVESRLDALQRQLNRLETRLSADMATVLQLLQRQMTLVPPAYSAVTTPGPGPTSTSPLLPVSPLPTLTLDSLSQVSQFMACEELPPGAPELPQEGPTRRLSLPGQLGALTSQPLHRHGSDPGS
# bovine Estrogen Receptor (ER), ESR1 (gene 407238), sequence (P49884 whole entry, looked up): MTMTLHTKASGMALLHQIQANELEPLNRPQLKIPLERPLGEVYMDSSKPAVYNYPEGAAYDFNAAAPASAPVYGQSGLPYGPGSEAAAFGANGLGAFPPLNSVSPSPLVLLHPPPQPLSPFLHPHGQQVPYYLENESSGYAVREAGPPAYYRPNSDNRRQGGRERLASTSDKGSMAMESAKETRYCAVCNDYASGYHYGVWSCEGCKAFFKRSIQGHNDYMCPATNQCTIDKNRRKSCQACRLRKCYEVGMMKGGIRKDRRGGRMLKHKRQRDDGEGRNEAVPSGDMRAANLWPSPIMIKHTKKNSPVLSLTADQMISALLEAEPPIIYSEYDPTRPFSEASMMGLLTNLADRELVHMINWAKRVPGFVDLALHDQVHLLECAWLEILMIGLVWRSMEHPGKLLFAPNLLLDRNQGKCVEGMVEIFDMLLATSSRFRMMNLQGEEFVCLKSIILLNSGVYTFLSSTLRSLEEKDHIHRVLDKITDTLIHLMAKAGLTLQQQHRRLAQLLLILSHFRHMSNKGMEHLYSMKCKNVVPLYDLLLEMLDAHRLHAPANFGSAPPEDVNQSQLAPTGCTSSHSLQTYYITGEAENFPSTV
# rat Glutamate, AMPA Site (AMPA), Gria1 (gene 50592), sequence (P19490 whole entry, looked up): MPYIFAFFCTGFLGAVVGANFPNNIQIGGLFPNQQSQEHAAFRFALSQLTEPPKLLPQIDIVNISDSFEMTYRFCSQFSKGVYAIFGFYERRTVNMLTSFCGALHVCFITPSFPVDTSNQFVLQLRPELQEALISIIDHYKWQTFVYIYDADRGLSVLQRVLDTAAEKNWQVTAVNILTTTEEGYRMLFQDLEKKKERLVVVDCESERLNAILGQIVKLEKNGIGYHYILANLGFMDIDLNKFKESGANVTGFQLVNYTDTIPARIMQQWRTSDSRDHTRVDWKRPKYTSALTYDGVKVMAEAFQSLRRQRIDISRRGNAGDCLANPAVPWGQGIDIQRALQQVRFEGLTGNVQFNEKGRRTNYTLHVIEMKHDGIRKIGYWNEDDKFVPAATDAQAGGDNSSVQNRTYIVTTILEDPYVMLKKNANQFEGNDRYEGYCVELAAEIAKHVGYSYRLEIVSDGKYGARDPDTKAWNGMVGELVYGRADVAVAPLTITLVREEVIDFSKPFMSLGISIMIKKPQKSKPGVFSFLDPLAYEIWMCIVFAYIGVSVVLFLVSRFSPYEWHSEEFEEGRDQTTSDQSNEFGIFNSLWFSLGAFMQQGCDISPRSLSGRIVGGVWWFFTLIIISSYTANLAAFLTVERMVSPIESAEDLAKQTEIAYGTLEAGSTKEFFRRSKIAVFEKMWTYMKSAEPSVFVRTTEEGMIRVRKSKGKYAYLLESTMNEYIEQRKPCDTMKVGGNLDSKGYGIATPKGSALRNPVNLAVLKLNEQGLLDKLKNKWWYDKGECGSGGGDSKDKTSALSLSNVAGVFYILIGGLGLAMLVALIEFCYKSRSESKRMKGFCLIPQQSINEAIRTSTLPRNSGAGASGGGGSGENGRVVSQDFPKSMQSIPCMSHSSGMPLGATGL
# human Serotonin, 5-Hydroxytryptamine Receptor 3 (5HT3), HTR3A (gene 3359), sequence (P46098 whole entry, looked up): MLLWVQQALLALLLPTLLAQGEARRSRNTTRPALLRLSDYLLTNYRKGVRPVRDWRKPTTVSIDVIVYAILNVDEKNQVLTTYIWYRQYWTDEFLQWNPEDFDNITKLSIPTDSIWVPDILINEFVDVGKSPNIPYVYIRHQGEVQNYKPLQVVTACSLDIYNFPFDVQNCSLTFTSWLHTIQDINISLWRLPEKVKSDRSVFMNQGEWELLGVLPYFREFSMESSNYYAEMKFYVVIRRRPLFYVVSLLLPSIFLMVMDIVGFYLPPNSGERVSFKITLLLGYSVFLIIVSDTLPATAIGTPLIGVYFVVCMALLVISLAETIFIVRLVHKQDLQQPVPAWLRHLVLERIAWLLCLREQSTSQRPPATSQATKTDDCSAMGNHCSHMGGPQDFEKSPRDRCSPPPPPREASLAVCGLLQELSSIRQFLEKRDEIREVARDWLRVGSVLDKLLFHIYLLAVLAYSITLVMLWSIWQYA
# human Constitutive Androstane Receptor (CAR), NR1I3 (gene 9970), sequence (Q14994 whole entry, looked up): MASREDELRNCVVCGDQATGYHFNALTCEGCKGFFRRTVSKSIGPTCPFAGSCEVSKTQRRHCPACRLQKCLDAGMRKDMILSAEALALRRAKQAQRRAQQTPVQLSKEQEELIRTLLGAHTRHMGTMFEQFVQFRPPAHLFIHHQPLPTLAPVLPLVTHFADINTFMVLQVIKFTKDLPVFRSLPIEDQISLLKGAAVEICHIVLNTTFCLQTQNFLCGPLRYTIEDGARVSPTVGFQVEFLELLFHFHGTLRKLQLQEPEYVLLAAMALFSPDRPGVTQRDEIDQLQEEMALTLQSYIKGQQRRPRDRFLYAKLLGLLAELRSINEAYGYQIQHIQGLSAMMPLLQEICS
# human Androgen Receptor (AR), AR (gene 367), sequence (P10275 whole entry, looked up): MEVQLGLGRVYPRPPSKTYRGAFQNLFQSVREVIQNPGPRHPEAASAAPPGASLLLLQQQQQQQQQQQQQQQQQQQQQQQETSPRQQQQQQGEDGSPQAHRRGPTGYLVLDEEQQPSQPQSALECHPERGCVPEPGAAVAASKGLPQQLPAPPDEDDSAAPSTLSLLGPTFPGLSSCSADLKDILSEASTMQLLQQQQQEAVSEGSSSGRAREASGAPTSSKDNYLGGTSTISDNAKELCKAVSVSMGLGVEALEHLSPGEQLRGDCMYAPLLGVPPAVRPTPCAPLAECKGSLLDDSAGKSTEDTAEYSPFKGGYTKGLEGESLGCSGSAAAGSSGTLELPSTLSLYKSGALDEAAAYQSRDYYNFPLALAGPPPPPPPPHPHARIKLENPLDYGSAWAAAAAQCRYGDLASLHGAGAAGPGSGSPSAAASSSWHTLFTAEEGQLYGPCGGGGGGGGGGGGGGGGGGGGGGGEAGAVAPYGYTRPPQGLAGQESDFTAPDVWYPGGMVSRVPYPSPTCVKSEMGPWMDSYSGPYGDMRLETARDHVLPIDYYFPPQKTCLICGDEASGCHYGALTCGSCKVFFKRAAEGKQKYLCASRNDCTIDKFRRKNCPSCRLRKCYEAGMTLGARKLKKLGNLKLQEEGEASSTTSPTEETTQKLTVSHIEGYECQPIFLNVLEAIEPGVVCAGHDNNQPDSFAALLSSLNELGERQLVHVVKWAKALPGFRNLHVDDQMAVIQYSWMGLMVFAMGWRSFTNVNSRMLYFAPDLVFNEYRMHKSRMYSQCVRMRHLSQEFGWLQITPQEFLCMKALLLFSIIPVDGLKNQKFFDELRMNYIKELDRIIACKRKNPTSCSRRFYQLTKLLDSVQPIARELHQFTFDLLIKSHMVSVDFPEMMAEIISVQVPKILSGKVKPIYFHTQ
# rat Thyrotropin Releasing Hormone Receptor (TRH), Trhr (gene 25570), sequence (Q01717 whole entry, looked up): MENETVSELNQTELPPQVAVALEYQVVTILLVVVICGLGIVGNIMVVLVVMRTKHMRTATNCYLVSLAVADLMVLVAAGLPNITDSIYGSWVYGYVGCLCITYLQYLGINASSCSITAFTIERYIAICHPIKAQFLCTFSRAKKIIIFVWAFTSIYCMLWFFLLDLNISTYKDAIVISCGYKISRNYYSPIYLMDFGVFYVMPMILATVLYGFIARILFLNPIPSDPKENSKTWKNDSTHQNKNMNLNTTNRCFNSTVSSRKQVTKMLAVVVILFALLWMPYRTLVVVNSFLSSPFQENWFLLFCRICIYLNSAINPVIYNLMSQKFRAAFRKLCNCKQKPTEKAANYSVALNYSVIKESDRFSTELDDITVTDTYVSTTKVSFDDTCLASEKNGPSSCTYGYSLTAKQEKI
smiles,measurement,setting,value
CC(C)NC(=O)N1CC(=O)N(c2cc(Cl)cc(Cl)c2)C1=O,outcome,[1],inactive
same,AC50,[2],13.3 µM (active)
same,outcome,[3],inactive
O=P(O)(O)CCCl,outcome,[1],inactive
Cc1cnc(C2=NC(C)(C(C)C)C(=O)N2)c(C(=O)O)c1 (stereo unspecified),outcome,[4],inactive
Cc1c(COC(=O)[C@@H]2[C@H](/C=C(\Cl)C(F)(F)F)C2(C)C)cccc1-c1ccccc1,outcome,[5],inactive
same,outcome,[2],inactive
CCOP(=S)(OCC)Oc1nc(Cl)n(C(C)C)n1,outcome,[4],inactive
same,AC50,[2],12.9 µM (active)
CC1(C)CCC(=Cc2ccc(Cl)cc2)C1(O)Cn1cncn1 (stereo unspecified),outcome,[5],inactive
same,AC50,[6],0.955 µM (active)
same,AC50,[7],0.672 µM (active)
COC(=O)c1c(C(F)F)nc(C(F)(F)F)c(C2=NCCS2)c1CC(C)C,outcome,[8],inactive
same,AC50,[4],25 µM (active)
same,AC50,[2],0.484 µM (active)
same,outcome,[9],inactive
same,outcome,[3],inactive
CCCCC(C#N)(Cn1cncn1)c1ccc(Cl)cc1 (stereo unspecified),outcome,[10],inactive
same,AC50,[2],12.5 µM (active)
same,outcome,[11],inactive
same,AC50,[12],29.7 µM (active)
same,outcome,[9],inactive
same,outcome,[3],inactive
same,outcome,[13],inactive
Nc1c(Cl)c(Cl)nc(C(=O)O)c1Cl,outcome,[4],inactive
CC(C)C1(C)N=C(c2ncccc2C(=O)O)NC1=O (stereo unspecified),outcome,[4],inactive
same,outcome,[3],inactive
CC1(C)C(C(=O)OC(C#N)c2cccc(Oc3ccccc3)c2)C1(C)C (stereo unspecified),outcome,[5],inactive
same,outcome,[2],inactive
CCN(CC)C(=O)C(C)Oc1cccc2ccccc12 (stereo unspecified),AC50,[4],42.2 µM (active)
same,outcome,[4],inactive
same,AC50,[2],0.125 µM (active)
same,AC50,[3],34.2 µM (active)
same,AC50,[7],11.5 µM (active)
COP(=S)(OC)SCn1nnc2ccccc2c1=O,AC50,[6],10.9 µM (active)
same,AC50,[2],13.6 µM (active)
same,outcome,[3],inactive
same,AC50,[7],16.1 µM (active)
CCNC(=O)NC(=O)C(C#N)=NOC,outcome,[14],inactive
same,outcome,[4],inactive
CO/N=C(/C1=NOCCO1)c1ccccc1Oc1ncnc(Oc2ccccc2Cl)c1F,outcome,[15],inactive
CC(C)N1C(=O)c2ccccc2NS1(=O)=O,outcome,[16],inactive
C=C(C)CN(CC)c1c([N+](=O)[O-])cc(C(F)(F)F)cc1[N+](=O)[O-],outcome,[14],inactive
same,outcome,[3],inactive
same,outcome,[7],inactive
CCOc1nc(F)cc2nc(S(=O)(=O)Nc3c(Cl)cccc3Cl)nn12,outcome,[4],inactive
same,outcome,[3],inactive
same,outcome,[17],inactive
CC1(C)CON(Cc2ccccc2Cl)C1=O,outcome,[4],inactive
CCOC(=O)C(C)OC(=O)c1cc(Oc2ccc(C(F)(F)F)cc2Cl)ccc1[N+](=O)[O-] (stereo unspecified),outcome,[4],inactive
same,AC50,[2],6.45 µM (active)
same,outcome,[3],inactive
same,outcome,[13],inactive
CN=C=S,outcome,[14],inactive
same,outcome,[16],inactive
same,outcome,[3],inactive
same,outcome,[13],inactive
COC(=O)NS(=O)(=O)c1ccc(N)cc1,outcome,[8],inactive
same,outcome,[3],inactive
CCCCC(O)(Cn1cncn1)c1ccc(Cl)cc1Cl (stereo unspecified),outcome,[4],inactive
same,AC50,[6],18 µM (active)
same,AC50,[10],13.4 µM (active)
same,outcome,[11],inactive
same,AC50,[18],1.89 µM (active)
same,outcome,[19],inactive
same,AC50,[9],7.24 µM (active)
same,outcome,[13],inactive
same,AC50,[7],25 µM (active)
CS(=O)(=O)c1cc(C(F)(F)F)ccc1C(=O)c1cnoc1C1CC1,outcome,[5],inactive
same,outcome,[13],inactive
Nc1cnn(-c2ccccc2)c(=O)c1Cl,outcome,[4],inactive
same,outcome,[20],inactive
CCCN(CC)CC1COC2(CCC(C(C)(C)C)CC2)O1 (stereo unspecified),AC50,[10],5.15 µM (active)
same,AC50,[11],9.84 µM (active)
same,AC50,[12],9.65 µM (active)
Cn1c(-c2ccccc2)cc(-c2ccccc2)[n+]1C,AC50,[11],33.3 µM (active)
